Many of the other results were omitted from the sample, so hits are more common in it than they were.
Six1-Eya2 inh = blocks human Six1 binding to Eya2; AlphaScreen GST-Six1/His-Eya2 binding, biochemical; stronger effect = lower value; activity change, % (no concentration beside the values); 360,000 tested, 0.56% active; AID 651725; in the data active = activity change below about -65%; inconclusive = mostly about -30% to -63%
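Compounds are tested against tagged Six1 and Eya2 proteins bridged by glutathione donor and nickel acceptor beads; after a one-hour incubation at 37 °C without light, AlphaScreen emission is recorded.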
Apoferritin bind = candidate novel general anesthetic via apoferritin binding; P02791; apoferritin/1-aminoanthracene competitive binding, fluorescence; Potency, µM (doses to about 77.5 µM), inactives show at the highest dose activity change, negative = displacement, hits mostly inhibitors; 350,000 tested, 0.074% active; AID 485281; also: potency is read from the fitted curve at half-maximal effect; nearly all actives have a fitted effect of over 20% in size
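Horse-spleen apoferritin (10 uM) was mixed with 50% saturated 1-aminoanthracene in PBS, exposed to compounds for 10 min at room temperature, and read for fluorescence (ex 380 nm, em 535 nm). Competitive displacement was fitted with a four-parameter Hill equation.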
Eya2 inh = Eya2 (human) phosphatase inhibition. O00167. recombinant Eya2, OMFP fluorescence dephosphorylation (OMFP is methylfluorescein phosphate). Potency, µM (highest dose often 76.9 µM), for the others: top-dose activity, negative = inhibition, usual class: inhibitors. 330,000 tested, 0.006% active. AID 488837; also: potency is read from the fitted curve at half-maximal effect
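Eya2 (0.2 uM) preincubated 10 min at ambient with compound, then OMFP substrate added at 50 uM; 10 min reaction in 50 mM HEPES pH 7.5, 50 mM NaCl, 5 uM MgCl2, 0.05% BSA, 1 mM DTT. Fluorescence read at Ex 485/Em 525 nm.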
JMJD2E inh = blocks human JMJD2E demethylase activity. 230,000 tested, 1.6% active. JMJD2E catalytic domain, FDH-coupled NADH fluorescence (FDH is formaldehyde dehydrogenase). AID 2147. Potency, µM (top dose mostly 57.1 µM), inactives show top-dose activity change, negative = inhibition, usual class: inhibitors; active = well fitted inhibition curve with a large enough effect, not every such curve was filed as active; inconclusive = small, poorly fitted or top-dose-only effect, or another doubt; inactive = no such curve, though single readings can be large or run the other way;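 also: potency is read from the fitted curve at half-maximal effect; 0% = wells with enzyme and -100% = buffer wells without enzyme; nearly all actives have a fitted effect of over 50% in size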
CtBP-E1A blk = inhibitors of CtBP/E1A interaction | AlphaScreen GST-E1A/His-CtBP binding, 1536-well; stronger effect = lower value | activity change, % (test concentration not listed) | 340,000 tested, 0.49% active; in the data active = activity change below about -65%; inconclusive = mostly about -30% to -63%
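Protein mix (5X: 125 nM each GST-E1A, His-CtBP) was incubated with pinned compound 2 h at 37 deg C in dark, in 50 mM Tris pH 8.0 buffer with 300 mM NaCl. Glutathione donor and nickel acceptor beads followed; AlphaScreen signal read after 1 h.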
GALK inh = blocks human galactokinase activity | P51570 | Purified GALK, Kinase-Glo residual ATP luminescence | Potency, µM (doses to about 57.5 µM), for inactives: at the top dose activity change, negative = inhibition, usual class: inhibitors | 270,000 tested, 0.007% active | AID 1868; also: potency is read from the fitted curve at half-maximal effect
Target sequence (P51570 whole entry, looked up): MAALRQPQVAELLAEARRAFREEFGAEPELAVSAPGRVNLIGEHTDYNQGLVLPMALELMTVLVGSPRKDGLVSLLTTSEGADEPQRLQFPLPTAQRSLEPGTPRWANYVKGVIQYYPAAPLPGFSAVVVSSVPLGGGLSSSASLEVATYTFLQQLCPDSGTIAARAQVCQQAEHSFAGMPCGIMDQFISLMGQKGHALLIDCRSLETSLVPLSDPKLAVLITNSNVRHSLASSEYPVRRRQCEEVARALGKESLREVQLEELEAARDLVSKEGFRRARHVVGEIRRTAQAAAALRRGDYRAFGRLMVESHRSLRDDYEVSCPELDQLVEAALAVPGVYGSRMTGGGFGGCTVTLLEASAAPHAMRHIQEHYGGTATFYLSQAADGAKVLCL
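ATP-depletion format; final 35 uM ATP, 100 uM D-galactose, 5 nM enzyme; pH 8.0 HEPES/Mg2+ buffer; 60 min RT; luminescence read 10 min after detection reagent.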
Numbers without * were called inactive; ? = inconclusive; nt = not tested or not shown; [ ] = remark or other dose. Unless noted, calls follow the shape of the dose curve; as a rule, active = well fitted curve in the direction sought with a large enough effect; inconclusive = small, poorly fitted or top-dose-only effect, or another doubt; inactive = no such curve, though single readings can be large; an effect the other way counts as inactive or inconclusive. Unless noted, % is scaled to controls: 0 for no effect and ±100 for the full control effect.

SMILES	Six1-Eya2 inh	Apoferritin bind	Eya2 inh	JMJD2E inh	CtBP-E1A blk	GALK inh
Cc1cc(C)cc(N2C(=O)CC(Sc3ncn[nH]3)C2=O)c1 (stereo not given)	4	-4%	0%	1.3µM*	2	2%
Cn1ccc(C(=O)Nc2sc3c(c2C(N)=O)CCCCC3)n1	-23	-17%	-1%	nt	-1	5%
COc1ccc(CCNC(=O)c2ccc(CNc3nc(=S)[nH]c4ccccc34)cc2)cc1OC	3	-13%	21%	7%	-5	17%
Cc1ccccc1Cn1c(=O)n(CCc2ccccc2)c(=O)c2c(C)c(C)sc21	nt	-7%	nt	nt	nt	nt
CC1(C)C(=O)OC(C(=O)c2ccccc2)C(C)(C)C1=O (stereo not given)	8	8.9µM*	-14%	-5%	-1	6%
Cc1ccc(NC(=O)Cn2c(=O)n(CCCCC(=O)NCc3ccccc3Cl)c(=O)c3ccccc32)cc1	nt	1%	nt	nt	nt	nt
CC(Cc1ccccc1)=NNc1ccc([N+](=O)[O-])cc1[N+](=O)[O-]	-65*	nt	nt	nt	?	nt
COC(=O)CN1CC(=O)c2ccccc2S1(=O)=O	nt	6%	nt	nt	nt	nt
Cc1nc2sccn2c(=O)c1S(=O)(=O)Nc1cc(C(F)(F)F)ccc1Cl	nt	-11%	nt	nt	nt	nt
CCCCC/C=C\C/C=C\C/C=C\CCCCCCC(=O)O[C@H](COCCCCCCCCCCCCCCCC)COP(=O)([O-])OCC[N+](C)(C)C	nt	nt	nt	6%	nt	nt
O=C(N/N=C/c1ccc(O)cc1)c1cccc(C(F)(F)F)c1	-2	-14%	-4%	-1%	-3	0%
O=[N+]([O-])c1ccc(Cl)c(/C=N/n2c(COc3ccccc3)n[nH]c2=S)c1	9	4%	-1%	-9%	24	nt
CCOC(=O)c1c2c(n(C)c1C)C(=O)C(=O)c1ccc(Br)cc1-2	5	nt	nt	nt	12	nt
CCCC(=O)NC(c1ccco1)c1cc(Cl)c2cccnc2c1O (stereo not given)	-83*	-6%	-33%	?	-90*	0%
CCN(CC)c1ccc2nc3c(=O)n(C)c(=O)n(C)c3nc2c1	nt	38%	nt	nt	nt	nt
Cc1c(C(=O)NCc2ccccc2Br)oc2c1-c1[nH]ncc1CC2	nt	-11%	nt	nt	nt	nt
O=C(Oc1c(Cl)cc(Cl)c2cccnc12)c1ccco1	-92*	?	-15%	-16%	-14	-1%
CN(C)c1ccc(N/C=C/C(=O)C(C)(C)C)cc1	?	?	13%	7.1µM*	?	-4%
O=[N+]([O-])c1ccc(Cl)c2c1C1C=CCC1C(c1ccccn1)N2 (stereo not given)	?	-19%	-1%	-21%	-22	10%
O=C(COC(=O)c1c2c(nc3ccccc13)/C(=C/c1ccco1)CC2)NC1CCCC1	-8	?	9%	25µM*	-4	2%
O=C(NC(=S)NNC(=O)c1ccccc1O)c1cccnc1	-90*	-4%	2%	20µM*	nt	0%
COc1cccc(/C=N/NC(=O)C(=O)N2CCCCCC2)c1O	-82*	-5%	-6%	nt	-89*	3%
Cc1nn2c(-c3cccc(NC(=O)c4ccco4)c3)nnc2c2ccccc12	-69*	62%	-9%	?	-88*	-4%
COC(=O)N[C@@H](CCc1ccccc1)[C@]1(C(=O)OC)CCCC1=O	nt	nt	nt	0%	nt	nt
Cc1cc(C)c2sc(NNC(=O)c3ccc(S(=O)(=O)N4CCc5ccccc5C4)cc3)nc2c1	-4	8%	-3%	13µM*	-23	nt
COc1ccc(CC(N)c2csc(Nc3cnccn3)n2)cc1 (stereo not given)	?	nt	nt	nt	-75*	nt

High-throughput results: PubChem, National Center for Advancing Translational Sciences (NCATS)
